# ANO1 block: mouse TMEM16A channel inhibition, primary screen; Q8BHY3; HEK293 TMEM16A/YFP iodide influx fluorescence, ionomycin; normalized B-score (activity score, 25-100; higher = stronger inhibition) at 10 µM; 310,000 compounds, 1.2% hits;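 active = ratio plate-corrected score three or more library SD toward inhibition, starting fluorescence score within five deviations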;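 also: score derived from kinetic fluorescence span divided by baseline fluorescence per well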
# Target sequence (Q8BHY3 whole entry, looked up): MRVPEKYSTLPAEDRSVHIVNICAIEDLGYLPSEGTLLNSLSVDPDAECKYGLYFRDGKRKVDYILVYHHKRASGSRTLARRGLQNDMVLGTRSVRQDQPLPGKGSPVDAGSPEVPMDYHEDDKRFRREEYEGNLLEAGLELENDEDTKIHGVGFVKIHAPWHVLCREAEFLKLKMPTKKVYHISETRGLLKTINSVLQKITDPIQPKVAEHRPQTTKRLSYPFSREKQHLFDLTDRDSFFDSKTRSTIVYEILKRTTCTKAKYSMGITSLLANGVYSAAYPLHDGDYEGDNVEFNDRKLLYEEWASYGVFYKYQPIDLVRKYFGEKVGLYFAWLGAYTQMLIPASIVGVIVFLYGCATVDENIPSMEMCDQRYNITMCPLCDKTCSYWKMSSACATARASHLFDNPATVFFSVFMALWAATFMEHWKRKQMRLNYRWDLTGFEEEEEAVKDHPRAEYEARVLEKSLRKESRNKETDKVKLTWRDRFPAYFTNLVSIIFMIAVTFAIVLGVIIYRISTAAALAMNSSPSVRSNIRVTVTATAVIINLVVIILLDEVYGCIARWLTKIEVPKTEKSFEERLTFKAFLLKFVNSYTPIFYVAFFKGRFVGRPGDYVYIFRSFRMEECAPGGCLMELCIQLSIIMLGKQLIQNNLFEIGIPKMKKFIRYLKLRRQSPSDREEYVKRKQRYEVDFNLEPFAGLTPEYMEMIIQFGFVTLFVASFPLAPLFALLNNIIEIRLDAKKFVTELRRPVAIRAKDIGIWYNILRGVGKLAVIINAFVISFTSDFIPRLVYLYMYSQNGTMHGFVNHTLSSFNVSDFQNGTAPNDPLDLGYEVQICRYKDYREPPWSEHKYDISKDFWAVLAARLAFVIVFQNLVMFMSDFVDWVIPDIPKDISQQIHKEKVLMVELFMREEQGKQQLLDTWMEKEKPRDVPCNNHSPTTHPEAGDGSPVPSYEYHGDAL
# DAGLB inh: blocks human DAGLB lipase activity; HEK293T DAGLB membrane lysate, EnzChek fluorogenic substrate; inhibition, % at 5.17 µM; 340,000 compounds, 0.059% hits; AID 504411; in the data active = inhibition above about 34%;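 also: 0% = enzyme with vehicle and 100% = wells lacking enzyme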
# iPSC survival up: hiPSC single-cell survival enhancement. ATPlite luminescence; 100% = ROCK inhibitor wells, 0% = DMSO. 360,000 compounds, 0.044% hits. survival enhancement, % at 20 µM. AID 602274; in the data active = survival enhancement above about 18%;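 also: cells exposed to compounds for 16 hours before the ATP read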
# ABCB6 inh 2: human ABCB6 transporter inhibition; Q9NP58; K562-ABCB6 porphyrin accumulation, flow cytometry, 1 h; active compounds read low; fluorescence ratio to DMSO, % at 10 µM; 360,000 compounds, 0.19% hits;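 active = fluorescence ratio to DMSO below 75%, the collection mean minus 3 SD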;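 also: signal is porphyrin accumulated inside mitochondria; 100% equals median channel fluorescence of DMSO control wells; lower ratio means ABCB6 inhibition with less porphyrin fluorescence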
# ANO1 activ: activates or potentiates the mouse TMEM16A chloride channel | Q8BHY3 | HEK293 TMEM16A/YFP-H148Q/I152L, iodide quench fluorescence; active compounds read low | B-score at 10 µM | 340,000 compounds, 0.3% hits | AID 623877;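 active = fluorescence-ratio B-score plate-corrected deviation score at least 3 library SD below zero, with starting fluorescence score within 5 deviations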;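 also: channel opened by trigger with iodide after compound preincubation; score built on the fluorescence ratio of max minus min over baseline; more negative score means more quench and so TMEM16A activation or potentiation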
# TMEM16A reconf: re-confirmation of mouse TMEM16A chloride channel inhibitors | 2,300 compounds, 39% hits | HEK293 TMEM16A/YFP-H148Q, iodide quench fluorescence; ionomycin added to raise cell calcium | inhibition, % at 10 µM | shares compounds with ANO1 block;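 active = mean duplicate percent inhibition, scaled so buffer wells are 0 and the reference blocker 100, over three buffer SD above buffer mean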
# HEK293 Ca mobil: alters calcium mobilization in TMEM16A HEK293 cells, counter-screen | shares compounds with ANO1 block | TMEM16A/YFP HEK293, Fluo4 calcium mobilization | calcium response (% of ionomycin), % at 10 µM | 2,300 compounds, 2% hits;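 active = duplicate-averaged calcium signal over 20% of the ionomycin maximum, relative to buffer baseline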;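 also: each well's signal is peak minus trough fluorescence divided by its pre-addition baseline; 0% = buffer wells and 100% = ionomycin wells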
# YFP-HEK293 quench: parental YFP-HEK293 iodide quench counter-screen activity; shares compounds with ANO1 block; ionomycin; YFP ratio F(max-min)/F0 at 10 µM; 2,300 tested, under 10 active; AID 652233;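 active = yellow fluorescent protein signal ratio exceeding the buffer control mean by over 5 SD of those controls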;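 also: ratio is mean of duplicate wells from kinetic YFP trace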
# ClC-1 rat inh: selectivity of TMEM16A inhibitors: inhibition of rat ClC-1 chloride channel; shares compounds with ANO1 block; CHO ClC-1-YFP, iodide influx fluorescence quench; iodide control reads 0, buffer control 100; ratio percent, % at 10 µM; 2,300 tested, under 10 active; AID 652236;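 active = duplicate-mean ratio percent above the mean of iodide-only control wells, which defines zero, plus 5 of their SD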;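 also: higher percent means stronger block of ClC-1 iodide influx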
# An asterisk follows results filed as active; i = inactive; . = no result given. This is a sample that favours compounds with a hit; in the whole collection about 1.5% have one here.
SMILES,ANO1 block,DAGLB inh,iPSC survival up,ABCB6 inh 2,ANO1 activ,TMEM16A reconf,HEK293 Ca mobil,YFP-HEK293 quench,ClC-1 rat inh
COc1ccc(NC(=O)c2cc(-c3ccccc3O)n[nH]2)cc1Cl,i,-2,-1,95,i,.,.,.,.
COc1ccc(-c2cc(C3CCN(c4cc(Cl)nc(N)n4)CC3)[nH]n2)cc1,i,0,0,98,i,.,.,.,.
COc1ccc(CC2(CO)CCN(Cc3cnc(-c4ccccc4C)nc3)CC2)cc1,25*,1,-1,96,i,i,i,-1,-9
Cn1c(C(=O)N2CCN(c3ccc(Cl)cc3)CC2)cc2c(=O)[nH]c3ccccc3c21,i,5,4,94,i,.,.,.,.
Cc1coc2c1c(C)cc1oc(=O)c(CC(=O)NCC(=O)NCC(=O)O)c(C)c12,i,-3,0,105,i,.,.,.,.
CCOC(=O)c1c(-c2ccccc2)csc1NC(=O)CSc1nc(C)cc(C)n1,i,-7,3,99,i,.,.,.,.
COc1cccc(CNCCO)c1OCc1ccccc1,i,0,-1,100,i,.,.,.,.
CCOc1ccc(-c2c(=O)n(OCc3ccccn3)c3ccccc3[n+]2[O-])cc1,25*,-2,-1,83,i,i,i,-1.1,-4
Cc1ccc(C)c(S(=O)(=O)C(C#N)c2nc3ccccc3nc2N2CCCC2)c1 (stereo unspecified),i,1,5,100,i,i,i,-0.73,-8
CCOC(=O)c1ccc(NC(=O)CCc2ccc(CC)o2)cc1,100*,-4,-2,93,i,i,i,-1.1,-8
Cc1ccc(Nc2nnc(SCC(=O)NC3CC3)s2)cc1,.,-2,-2,97,i,.,.,.,.
CC1(C(=O)NS(=O)(=O)c2cccs2)CCN1C(=O)c1cccc(F)c1 (stereo unspecified),.,.,-3,99,.,.,.,.,.
CCOC(=O)C1=C(c2cccc(Oc3ccccc3)c2)NC(=S)NC1C (stereo unspecified),100*,-1,-2,97,i,i,i,-1.2,-6
Cc1nc(NCc2ccc3c(c2)OCO3)c2oc3ccccc3c2n1,25*,-1,0,99,i,i,i,-1.2,-4
COc1cc(/C=C/[N+](=O)[O-])ccc1OC(=O)/C=C/c1ccc(F)cc1,i,-6,2,103,i,.,.,.,.
Fc1ccc(-c2cc(C(F)(F)C(F)F)[nH]n2)cc1,100*,.,0,97,i,54%*,i,-1.1,-7
CCOC(=O)c1sc2nc(C)nc(NCc3ccc(F)cc3)c2c1C,100*,-5,0,103,i,i,i,-1.1,-13
CCOC(=O)c1c(C)oc2ccc(OCc3cc(C(=O)OC)oc3C)cc12,i,-13,2,99,i,.,.,.,.
O=C(/C=C/c1ccc(F)cc1)c1cc(Br)ccc1O,i,-7,1,103,i,.,.,.,.
c1ccc2c(c1)OCC(c1csc3ncnc(N4CCCC4)c13)O2 (stereo unspecified),25*,-7,5,92,i,20%*,i,-0.96,-12
O=C(Nc1ccc(Oc2cccnc2)nc1)c1ccc(C(F)(F)F)cc1,25*,-3,0,95,i,i,i,-0.97,-8
CC(NC(=O)C1CCC1)c1ccc2c(c1)OCO2 (stereo unspecified),25*,0,-2,99,i,i,i,-0.89,-5
Cc1cccc2sc(NNC(=O)c3ccc(S(=O)(=O)N4CC(C)CC(C)C4)cc3)nc12 (stereo unspecified),25*,-14,-1,95,i,26%*,i,-0.97,-9
C[C@H](CO)N1C[C@H](C)[C@H](CN(C)C(=O)Nc2ccc(C(C)(C)C)cc2)OCc2cnnn2CCCC1=O,.,-3,3,104,.,.,.,.,.
COCCn1cnc2c1c(=O)n(Cc1ccccc1C#N)c(=O)n2Cc1ccccc1,i,1,0,96,i,.,.,.,.
SMILES,ANO1 block,DAGLB inh,iPSC survival up,ABCB6 inh 2,ANO1 activ,TMEM16A reconf,HEK293 Ca mobil,YFP-HEK293 quench,ClC-1 rat inh
CCCCNC(=O)C1(C)CCN1C(=O)c1sccc1C (stereo unspecified),.,.,5,96,.,.,.,.,.
O=C(CN1C(=O)C2CC=CCC2C1=O)NCc1ccc2c(c1)OCO2 (stereo unspecified),25*,0,1,105,i,i,i,-0.98,-14
CCOCC(=O)Nc1cc(C(F)(F)F)ccc1Oc1cccc(Br)c1,25*,-17,-3,100,i,18%*,i,-1.1,-9
O=C(Nc1cccc(C(F)(F)F)c1)c1cc[n+]([O-])cc1,100*,0,0,93,i,i,i,-1.2,-9
Cc1onc(-c2c(F)cccc2Cl)c1C(=O)Nc1nc2c(s1)CCCC2,100*,-10,3,96,i,i,i,-1,-9
O=c1c(-c2ccc(Oc3ccccc3)cc2)[n+]([O-])c2ccccc2n1OCc1ccccn1,i,-2,0,102,i,.,.,.,.
O=C(c1ccc(COc2ccccc2Cl)o1)N1CCN(c2ccccc2)CC1,i,-4,-1,96,i,.,.,.,.
CSCC[C@H](NC(=O)OC(C)(C)C)C(=O)N1CCC(C(=O)NCC(=O)Nc2ccc(C)cc2)CC1,i,0,2,96,i,i,i,-0.93,-16
COc1ccccc1C(=O)NCCC(=O)NNC(=O)C1COc2ccccc2O1 (stereo unspecified),i,0,0,104,i,.,.,.,.
Cc1nc2sccn2c(=O)c1S(=O)(=O)NCC1CCN(Cc2ccc(Cl)cc2)CC1,.,3,-4,96,.,.,.,.,.
COc1ccc(CN(C)C(=O)c2ccc(NS(=O)(=O)c3ccccc3)cc2)c(OC)c1,i,1,0,96,i,.,.,.,.
